# Results filed as inconclusive are left out. Entries that show only a call come without a potency. Calls of active or inactive are those of the source. Unless noted, the call rests on the fitted dose curve; in most records, active means well fitted curve in the direction sought with a large enough effect; inconclusive means small, poorly fitted or top-dose-only effect, or another doubt; inactive means no such curve, though single readings can be large; an effect the other way counts as inactive or inconclusive.
# Experiments:
# [1] = Primary qHTS for inhibitors of nuclear receptor binding SET domain protein 2 (NSD2) in an isogenic RCH-ACV NSD2 p.E1099K mutant (9B) (AID 1645876); further: potency means the concentration at half of the fitted maximal effect; nearly all actives have a fitted effect of over 70% in size
# [2] = Primary qHTS for inhibitors of nuclear receptor binding SET domain protein 2 (NSD2) in an RCH-ACV wild type WT cells (2C) (AID 1645877); further: potency means the concentration at half of the fitted maximal effect; nearly all actives have a fitted effect of over 70% in size
# [3] = qHTS drug screen for cell cycle checkpoint inhibitors in PARPi-resistant BRCA-mutant ovarian cancer cell lines. (AID 1963452; calls by dose curve; further: potency means the concentration at half of the fitted maximal effect); conditions: PEO1/OlaR viability, CellTiter-Glo luminescence, 96 h; for Z-AUC: stronger effect = lower value
# How it was run: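 PEO1, PEO4 and PEO1/OlaR ovarian cancer cells, 600 per well, exposed 96 h at 37C to a dilution series. Viability read by CellTiter-Glo luminescence, normalized to DMSO and empty wells; activity summarized as Z-AUC.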
# [4] = qHTS assay to identify inhibitors of the type 1 interferon - major histocompatibility complex class I in skeletal muscle: Counter screen cell viability and HiBit confirmation (AID 1347412); conditions: iHSKM muscle cells + IFN-b, HiBiT or CellTiter-Glo, 24 h; for activity change, negative = inhibition: at 45.9 µM (top of the series); further: potency means the concentration at half of the fitted maximal effect; on all read-outs here: nearly all actives have a fitted effect of over 60% in size
# How it was run: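 CRISPR HLA-B*08:01-HiBit immortalized human myoblasts (C25cl48) stimulated with 4 ng/ml IFN-beta and compounds (12-point 1:3, top 46 uM final) for 24 h at 37 C. Duplicate plates read by HiBit lytic luminescence or CellTiter Glo ATP.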
# [5] = Validation of Assay for Modulators of Lamin A Splicing (AID 1459; active means well fitted curve in the direction sought with a large enough effect in the signal ratio; the % refers to the signal ratio;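 further: cells exposed to compound for two days before reading; ratio rise marks activators and ratio drop marks inhibitors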)
# How it was run: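 S3 HeLa stably expressing lamin A-EGFP splicing minigene and DsRed2, 600 cells/well in Opti-MEM with 2% FBS, treated 48 h at 37C; laser-scanning cytometry gives GFP/RFP total intensity ratio; ancitabine positive control, 0.5% DMSO vehicle.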
# [6] = molecular target: DNA repair nuclease/redox regulator APEX1 (Homo sapiens) (UniProt P27695); experiment: qHTS Validation Assay for Inhibitors of the Human Apurinic/apyrimidinic Endonuclease 1 (APE1) (AID 1705;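 further: TAMRA fluorescence gain over two minutes as APE1 cuts a quenched THF abasic duplex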)
# Chain of DNA repair nuclease/redox regulator APEX1 (Homo sapiens) (P27695 whole entry, looked up): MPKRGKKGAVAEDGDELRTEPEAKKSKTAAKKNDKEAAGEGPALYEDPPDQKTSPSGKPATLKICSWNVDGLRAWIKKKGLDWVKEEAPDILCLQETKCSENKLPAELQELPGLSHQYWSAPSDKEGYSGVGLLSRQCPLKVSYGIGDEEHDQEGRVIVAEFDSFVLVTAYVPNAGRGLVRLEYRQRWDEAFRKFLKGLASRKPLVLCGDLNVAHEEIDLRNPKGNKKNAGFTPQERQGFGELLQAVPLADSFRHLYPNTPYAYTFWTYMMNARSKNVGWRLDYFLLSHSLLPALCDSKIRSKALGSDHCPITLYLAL
# How it was run: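 Fluorogenic double-stranded THF abasic-site substrate (5'-TAMRA/3'-BHQ-2), 50 nM final. Enzyme preincubated with compound 15 min at room temperature, then substrate added. Kinetic fluorescence (ex 525/em 598 nm) read three times at 60 s intervals; activity taken as third-minus-first read difference.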
# [7] = Counterscreen for APE1 Inhibitors: Fluorescent Dye Displacement Validation Assay (AID 1707)
# How it was run: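 Counterscreen flags promiscuous DNA binders: compounds displacing ThO from duplex DNA (abasic THF site, 50 nM) reduce 540 nm emission (480 nm excitation). ThO 250 nM final; Tris-HCl pH 7.5 with NaCl, MgCl2 and Tween-20.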
# [8] = qHTS for differential inhibitors of proliferation of Plasmodium falciparum line Dd2 (AID 1882); conditions: Potency: Plasmodium falciparum Dd2 proliferation inhibition;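 further: compound exposure of 72 h on infected erythrocytes; nearly all actives have a fitted effect of over 65% in size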
# How it was run: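 RBC culture, 0.3% parasitemia / 2.5% Hct final; cpd added by pin tool in DMSO; 72 h, 37 C, 5% CO2; lysis buffer + SYBR Green I, o/n RT dark; FI 485/535; norm. to artemisinin 0.29 uM and DMSO.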
# [9] = molecular target: ATP-dependent DNA helicase Q1 (Homo sapiens) (UniProt P46063); experiment: qHTS Validation Assay for Inhibitors of RecQ-Like Dna Helicase 1 (RECQ1) (AID 2353)
# Chain of ATP-dependent DNA helicase Q1 (Homo sapiens) (P46063 whole entry, looked up): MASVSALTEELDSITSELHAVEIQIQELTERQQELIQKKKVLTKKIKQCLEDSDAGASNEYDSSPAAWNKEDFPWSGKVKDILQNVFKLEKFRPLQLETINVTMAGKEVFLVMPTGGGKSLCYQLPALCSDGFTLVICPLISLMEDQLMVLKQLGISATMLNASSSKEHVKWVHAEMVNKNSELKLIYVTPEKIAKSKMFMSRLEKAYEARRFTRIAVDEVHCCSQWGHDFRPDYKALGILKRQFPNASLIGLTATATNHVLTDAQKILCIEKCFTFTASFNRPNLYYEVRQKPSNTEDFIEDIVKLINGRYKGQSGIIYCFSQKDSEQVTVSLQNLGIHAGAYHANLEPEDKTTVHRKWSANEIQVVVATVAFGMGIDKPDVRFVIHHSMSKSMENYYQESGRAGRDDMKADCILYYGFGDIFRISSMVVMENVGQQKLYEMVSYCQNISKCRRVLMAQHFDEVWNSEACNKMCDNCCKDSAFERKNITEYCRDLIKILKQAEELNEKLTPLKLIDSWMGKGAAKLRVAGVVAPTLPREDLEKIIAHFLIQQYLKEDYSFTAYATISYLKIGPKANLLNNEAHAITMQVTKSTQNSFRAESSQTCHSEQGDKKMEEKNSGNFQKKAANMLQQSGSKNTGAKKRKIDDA
# How it was run: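 RECQ1T1 50 nM; forked duplex (20 bp + 30-nt ss tails) 200 nM, ATP 2 mM final; pH 8.0, 2 mM MgCl2, 2.5 ug/ml poly(dI-dC); 15 min compound preincubation; discontinuous kinetic read over 2 h at RT.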
# [10] = Validation screen for small molecules that induce DNA re-replication in MCF 10A normal breast cells (AID 463097); further: nearly all actives have a fitted effect of over 60% in size
# How it was run: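 MCF 10A cells exposed to compound 48 hr at 37 C, 5% CO2, then Hoechst-stained 40 min. Laser-scanning imaging of nuclear DNA content (405 nm ex, 500-530 nm em); re-replication scored as rise in nuclei with elevated fluorescence intensity.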
# [11] = molecular target: Thyrotropin receptor (Homo sapiens) (UniProt P16473); experiment: qHTS Assay for Antagonists of the Thyroid Stimulating Hormone Receptor (AID 488980)
# Chain of Thyrotropin receptor (Homo sapiens) (P16473 whole entry, looked up): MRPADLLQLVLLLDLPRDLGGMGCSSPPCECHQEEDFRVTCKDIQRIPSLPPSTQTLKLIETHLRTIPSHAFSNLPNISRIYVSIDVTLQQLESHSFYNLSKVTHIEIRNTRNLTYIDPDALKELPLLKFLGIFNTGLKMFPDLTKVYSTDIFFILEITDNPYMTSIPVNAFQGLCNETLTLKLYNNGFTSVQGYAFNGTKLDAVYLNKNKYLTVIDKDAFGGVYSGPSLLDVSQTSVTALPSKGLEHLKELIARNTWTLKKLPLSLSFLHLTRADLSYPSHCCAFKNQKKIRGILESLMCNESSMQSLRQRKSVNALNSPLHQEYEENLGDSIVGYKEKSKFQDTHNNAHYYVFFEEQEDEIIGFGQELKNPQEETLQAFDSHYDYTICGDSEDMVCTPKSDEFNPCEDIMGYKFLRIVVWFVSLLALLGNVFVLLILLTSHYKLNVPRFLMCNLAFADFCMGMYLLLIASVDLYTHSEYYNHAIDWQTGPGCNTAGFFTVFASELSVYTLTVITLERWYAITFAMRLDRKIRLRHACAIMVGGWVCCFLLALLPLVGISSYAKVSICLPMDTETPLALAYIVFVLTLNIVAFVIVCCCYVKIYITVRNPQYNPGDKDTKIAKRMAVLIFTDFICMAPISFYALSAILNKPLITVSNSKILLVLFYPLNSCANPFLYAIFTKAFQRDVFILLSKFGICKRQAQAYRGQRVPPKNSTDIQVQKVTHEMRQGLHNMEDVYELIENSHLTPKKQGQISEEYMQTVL
# How it was run: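 TSHR-transfected HEK293 cells (2000/well) in HEPES-buffered HBSS with 70 uM RO 20-1724 were stimulated with 4 nM TSH (EC80, final) in the presence of compound. cAMP was measured by HTRF competition after lysis and 30 min at RT.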
# [12] = molecular target: Galactokinase (Homo sapiens) (UniProt P51570); experiment: qHTS Validation Assay for Inhibitors of Human Galactokinase (GALK) (AID 493189)
# Chain of Galactokinase (Homo sapiens) (P51570 whole entry, looked up): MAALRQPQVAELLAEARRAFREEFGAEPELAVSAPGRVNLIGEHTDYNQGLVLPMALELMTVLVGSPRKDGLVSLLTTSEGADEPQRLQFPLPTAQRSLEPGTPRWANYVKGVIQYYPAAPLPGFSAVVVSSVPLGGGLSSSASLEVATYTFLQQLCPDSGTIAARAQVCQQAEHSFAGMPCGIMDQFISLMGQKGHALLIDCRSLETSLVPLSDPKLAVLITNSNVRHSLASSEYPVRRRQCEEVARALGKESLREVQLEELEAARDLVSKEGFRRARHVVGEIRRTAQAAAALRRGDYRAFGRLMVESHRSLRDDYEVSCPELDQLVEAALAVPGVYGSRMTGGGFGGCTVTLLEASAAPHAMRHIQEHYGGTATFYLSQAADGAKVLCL
# How it was run: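 GALK (5 nM) with 35 uM ATP and 100 uM galactose in HEPES pH 8.0 with MgCl2, NaCl, DTT and BSA. Reaction ran 1 h at room temperature. Residual ATP read by Kinase-Glo Plus luminescence.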
# [13] = Validation screen for small molecules that induce DNA re-replication in SW480 colon adenocarcinoma cells (AID 504364)
# How it was run: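 Hoechst-stained SW480 nuclei, imaged at 405 nm excitation after 48 hr compound exposure, were counted for elevated DNA content as the re-replication signal.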
# [14] = qHTS Assay for Lipid Storage Modulators (AID 1519; calls by dose curve); conditions: Drosophila S3 cells, BODIPY lipid droplet/cell ratio, laser cytometry, cells loaded with oleic acid
# How it was run: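 Cells seeded at 5,000 per well were treated with compounds over a concentration series and loaded with oleic acid (400 uM, as added). Lipid droplet fluorescence (488 nm excitation, 500-530 nm channel) was read by laser-scanning cytometry and normalized to 20 uM Triacsin C.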
# [15] = molecular target: Endonuclease 4 (Escherichia coli (strain K12)) (UniProt P0A6C1); experiment: Counterscreen for APE1 Inhibitors: qHTS Validation Assay for Inhibitors of Endonuclease IV (AID 1708)
# How it was run: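 Read-out: fluorescence rise (ex 525/em 598 nm) from incision of a TAMRA/BHQ-2 double-stranded THF abasic-site substrate (50 nM), measured kinetically; third-minus-first read difference gave reaction progress. Enzyme 2 nM.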
# [16] = molecular target: M-phase phosphoprotein 8 (Homo sapiens) (UniProt Q99549); experiment: qHTS Validation Assay for Inhibitors for MPP8 Chromodomain Interactions with Methylated Histone Tails (AID 488949); further: top concentration of the series differs between compounds; nearly all actives have a fitted effect of over 55% in size
# Chain of M-phase phosphoprotein 8 (Homo sapiens) (Q99549 whole entry, looked up): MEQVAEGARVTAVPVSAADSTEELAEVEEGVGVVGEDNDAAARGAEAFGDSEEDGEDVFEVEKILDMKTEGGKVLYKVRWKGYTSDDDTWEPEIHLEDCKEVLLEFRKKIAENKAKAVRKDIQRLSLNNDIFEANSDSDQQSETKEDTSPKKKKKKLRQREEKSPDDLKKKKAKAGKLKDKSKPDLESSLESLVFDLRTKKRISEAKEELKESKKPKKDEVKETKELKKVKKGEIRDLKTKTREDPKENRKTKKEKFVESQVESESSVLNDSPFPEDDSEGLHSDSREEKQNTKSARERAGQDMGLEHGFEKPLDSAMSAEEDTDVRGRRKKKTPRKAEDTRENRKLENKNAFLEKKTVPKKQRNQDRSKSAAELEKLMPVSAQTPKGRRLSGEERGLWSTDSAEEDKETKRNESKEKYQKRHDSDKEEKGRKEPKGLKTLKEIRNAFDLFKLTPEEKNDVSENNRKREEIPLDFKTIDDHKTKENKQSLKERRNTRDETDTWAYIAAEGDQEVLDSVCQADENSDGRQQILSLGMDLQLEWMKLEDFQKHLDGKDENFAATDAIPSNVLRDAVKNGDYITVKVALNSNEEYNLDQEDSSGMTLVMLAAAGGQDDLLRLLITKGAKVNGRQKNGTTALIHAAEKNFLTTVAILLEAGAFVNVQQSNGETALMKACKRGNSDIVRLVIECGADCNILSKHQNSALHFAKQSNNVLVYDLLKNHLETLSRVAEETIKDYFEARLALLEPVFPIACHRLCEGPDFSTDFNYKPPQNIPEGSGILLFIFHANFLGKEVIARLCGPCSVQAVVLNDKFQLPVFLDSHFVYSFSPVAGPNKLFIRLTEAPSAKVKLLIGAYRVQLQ
# How it was run: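 MPP8 (50 nM) was pre-bound to 50 nM biotinylated H3(1-18)K9me3 peptide in PBS pH 7.4 with 0.01% Tween-20. Compounds were then added for 30 min at room temperature, and complex disruption was read by AlphaScreen with streptavidin donor and nickel-chelate acceptor beads.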
# [17] = molecular target: Transient receptor potential cation channel subfamily V member 1 (Homo sapiens) (UniProt Q8NER1); experiment: HTS Assay for Compounds that Act as Enhancers of the Vanilloid Receptor 1 (AID 488979)
# Chain of Transient receptor potential cation channel subfamily V member 1 (Homo sapiens) (Q8NER1 whole entry, looked up): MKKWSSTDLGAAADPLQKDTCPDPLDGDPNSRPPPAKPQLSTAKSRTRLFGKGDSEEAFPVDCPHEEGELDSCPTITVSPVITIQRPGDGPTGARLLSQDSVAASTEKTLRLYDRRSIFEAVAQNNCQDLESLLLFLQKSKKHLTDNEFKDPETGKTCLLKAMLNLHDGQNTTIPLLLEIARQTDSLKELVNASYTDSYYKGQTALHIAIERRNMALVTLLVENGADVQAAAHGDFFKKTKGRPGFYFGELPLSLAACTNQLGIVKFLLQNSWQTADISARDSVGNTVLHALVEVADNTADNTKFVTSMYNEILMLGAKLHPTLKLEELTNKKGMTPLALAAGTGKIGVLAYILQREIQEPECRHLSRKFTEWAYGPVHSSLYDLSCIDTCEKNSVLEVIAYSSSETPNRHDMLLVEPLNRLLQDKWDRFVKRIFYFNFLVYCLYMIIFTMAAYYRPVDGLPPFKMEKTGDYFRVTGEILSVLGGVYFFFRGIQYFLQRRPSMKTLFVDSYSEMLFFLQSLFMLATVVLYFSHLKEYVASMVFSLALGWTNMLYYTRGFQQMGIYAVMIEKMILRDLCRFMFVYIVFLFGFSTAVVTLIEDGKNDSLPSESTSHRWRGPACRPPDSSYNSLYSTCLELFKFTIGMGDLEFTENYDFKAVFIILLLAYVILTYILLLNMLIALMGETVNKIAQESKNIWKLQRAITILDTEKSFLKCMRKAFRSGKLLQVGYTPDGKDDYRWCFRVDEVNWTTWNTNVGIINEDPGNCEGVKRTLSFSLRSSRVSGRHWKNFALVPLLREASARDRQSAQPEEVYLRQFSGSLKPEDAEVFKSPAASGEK
# How it was run: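 TRPV1 cells loaded with Fluo-8 calcium dye; compound added and Ca2+ signal (ex 480/em 520 nm) followed 3 min, then capsaicin at EC20 added and read 2 more min to detect enhancement.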
# [18] = molecular target: Glutathione peroxidase 1 (Homo sapiens) (UniProt P07203); experiment: Primary qHTS Assay for Inhibitors of Recombinant Selenoprotein Glutathione Peroxidase 1 (GPX1) (AID 1845191); further: nearly all actives have a fitted effect of over 65% in size
# Chain of Glutathione peroxidase 1 (Homo sapiens) (P07203 whole entry, looked up): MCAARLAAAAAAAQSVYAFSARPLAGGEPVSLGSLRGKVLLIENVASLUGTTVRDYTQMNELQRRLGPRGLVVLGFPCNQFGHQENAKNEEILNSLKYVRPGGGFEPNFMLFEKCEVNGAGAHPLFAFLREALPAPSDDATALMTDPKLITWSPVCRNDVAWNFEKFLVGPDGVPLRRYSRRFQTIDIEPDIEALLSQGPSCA
# How it was run: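 GR-coupled readout: NADPH consumption tracked by fluorescence, ex 340/em 450 nm, at t=0 and after 15 min at RT. Final mix 10 nM GPX1, 1 mM GSH, 0.5 mM CHP, 0.5 mM NADPH, 100 nM GR, 0.01% BSA, following 30 min enzyme–compound preincubation.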
# [19] = molecular target: Phospholipid hydroperoxide glutathione peroxidase GPX4 (Homo sapiens) (UniProt P36969); experiment: Primary qHTS Assay for Inhibitors of Recombinant Selenoprotein Glutathione Peroxidase 4 (GPX4) (AID 1845192); conditions: outcome: dose series up to 50 µM unless noted; further: nearly all actives have a fitted effect of over 65% in size
# Chain of Phospholipid hydroperoxide glutathione peroxidase GPX4 (Homo sapiens) (P36969 whole entry, looked up): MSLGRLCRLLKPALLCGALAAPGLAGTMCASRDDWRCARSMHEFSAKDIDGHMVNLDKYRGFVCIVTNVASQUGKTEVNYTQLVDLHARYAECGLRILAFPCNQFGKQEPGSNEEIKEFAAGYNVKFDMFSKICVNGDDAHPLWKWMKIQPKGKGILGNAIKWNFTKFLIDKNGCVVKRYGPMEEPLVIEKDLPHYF
# How it was run: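 Steps: GPX4 plus compound, 30 min RT; add GR/GSH/NADPH master mix; start with cumene hydroperoxide; read 340/450 nm fluorescence at 0 and 15 min. Finals were 200 nM GPX4, 1 mM GSH, 0.5 mM CHP, 0.5 mM NADPH, 100 nM GR.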
# [20] = measured here: PEO1 parental Z-AUC
# [21] = measured here: cell count channel max response
# [22] = measured here: lipid channel max response
smiles,measurement,setting,value
COc1nnc2ccc(N3CCC(c4ccc(OCCN5CCN(C)C(=O)[C@H]5C)cc4)CC3)nn12,Potency,[1],66.1 nM (active)
same,Potency,[2],52.5 nM (active)
same,Potency,[3],195 nM (active)
same,Z-AUC,[3]; [20],-1.72
same,Z-AUC,[3]; measured here: PEO4 Z-AUC,-1.83
same,"activity change, negative = inhibition",[4]; Viability,14.1% (inactive)
CN1C2CC(OC(=O)C(CO)c3ccccc3)CC1C1OC12 (stereo not drawn),outcome,[5],inactive
same,Potency,[6],inactive
same,Potency,[7],inactive
same,Potency,[8],inactive
same,Potency,[9],inactive
same,outcome,[10],inactive
same,outcome,[11],inactive
same,outcome,[12],inactive
same,outcome,[13],inactive
CC(C)C1NC(=O)[C@H](CCCCN)NC(=O)[C@@H](Cc2c[nH]c3ccccc23)NC(=O)[C@H](Cc2ccc(O)cc2)NC(=O)[C@H](C)N(C)C(=O)[C@H](Cc2ccccc2)NC1=O (stereo partly drawn),outcome,[5],inactive
same,"activity change, negative = inhibition",[14]; at 57.5 µM (top of the series),0.502% (inactive)
same,max response,[14]; [21],25.5%
same,max response,[14]; [22],23%
same,Potency,[6],inactive
same,Potency,[7],inactive
same,outcome,[15],inactive
same,Potency,[8],inactive
same,Potency,[9],inactive
same,outcome,[10],inactive
same,Potency,[16],inactive
same,outcome,[17],inactive
same,outcome,[11],inactive
same,outcome,[12],inactive
same,outcome,[13],inactive
NC(=O)c1cccc2c(NC(CN3CCC3)c3ccc(Cl)c(C(F)(F)F)c3)ncnc12 (stereo not drawn),Potency,[1],1050 nM (active)
same,Potency,[2],1320 nM (active)
same,Potency,[18],inactive
same,Z-AUC,[3],0.286 (inactive)
same,Z-AUC,[3]; [20],0.149
same,Z-AUC,[3]; measured here: PEO4 Z-AUC,0.205
same,"activity change, negative = inhibition",[4]; HiBiT,-0.923% (inactive)
O=C(/C=C/c1ccc2ccc(C(F)(F)F)cc2n1)c1ccncc1,Potency,[1],2350 nM (active)
same,Potency,[2],2090 nM (active)
same,Potency,[18],inactive
same,Potency,[19],inactive
same,Z-AUC,[3],-0.632 (inactive)
same,Z-AUC,[3]; [20],-0.753
same,Z-AUC,[3]; measured here: PEO4 Z-AUC,-0.961
same,Potency,[4]; HiBiT,4430 nM (active)
NCCC(=O)NCCc1cnc[nH]1,outcome,[5],inactive
same,"activity change, negative = inhibition",[14]; at 25.7 µM (top of the series),1.3% (inactive)
same,max response,[14]; [21],9.26%
same,max response,[14]; [22],15.5%
same,Potency,[6],inactive
same,Potency,[7],inactive
same,outcome,[15],inactive
same,Potency,[8],inactive
same,Potency,[9],inactive
same,outcome,[10],inactive
same,Potency,[16],inactive
same,outcome,[17],inactive
same,outcome,[11],inactive
same,outcome,[12],inactive
same,outcome,[13],inactive
COc1cc(N2CCN(C)CC2)ccc1Nc1ncc2c(n1)N(C)c1ccccc1C(=O)N2C,Potency,[1],2350 nM (active)
same,Potency,[2],2350 nM (active)
same,Potency,[18],inactive
same,Potency,[19],inactive
same,Z-AUC,[3],-0.347 (inactive)
same,Z-AUC,[3]; [20],0.0513
same,Z-AUC,[3]; measured here: PEO4 Z-AUC,-0.152
same,"activity change, negative = inhibition",[4]; Viability,22.1% (inactive)
NC(=NCCC[C@H](N)C(=O)O)NO,outcome,[5],inactive
same,Potency,[6],inactive
same,Potency,[7],inactive
same,outcome,[15],inactive
same,Potency,[8],inactive
same,Potency,[9],inactive
same,outcome,[10],inactive
same,Potency,[16],inactive
same,outcome,[17],inactive
same,outcome,[11],inactive
same,outcome,[12],inactive
same,outcome,[13],inactive
C=CCNc1c(O)cc2c(O)c1C[C@@H](C)C[C@H](OC)[C@H](O)[C@@H](C)/C=C(/C)[C@H](OC(N)=O)[C@@H](OC)/C=C\C=C(\C)C(=O)N2,Potency,[1],1660 nM (active)
same,Potency,[2],1050 nM (active)
same,Potency,[18],inactive
same,Potency,[19],inactive
same,Z-AUC,[3],0.465 (inactive)
same,Z-AUC,[3]; [20],0.348
same,Z-AUC,[3]; measured here: PEO4 Z-AUC,0.268
same,Potency,[4]; HiBiT,44.3 nM (active)

# From PubChem BioAssay (NCATS)
